Experimental data published in PubChem BioAssay AID651784 (National Center for Advancing Translational Sciences (NCATS), 2012).
Inconclusive results are not listed. The source made the active and inactive calls. Calls come from the whole dose curve; as a rule, active = well fitted inhibition curve with a large enough effect; inconclusive = small, poorly fitted or top-dose-only effect; inactive = no such curve, though single readings can be large or run the other way.

Assay: Acumen qHTS Assay for Inhibitors of the mTORC1 Signaling Pathway in MEF (Tsc2-/-, p53-/-) Cells: Hit Validation;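 note: phospho-rpS6 Ser235/236 immunofluorescence normalized to propidium iodide cell count; nearly all actives have a fitted effect of over 65% in size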;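 for activity change, negative = inhibition: cells exposed to compound for 24 hours; plate controls were DMSO for no effect and 7.5 nM rapamycin control for full effect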
Details: Acumen imaging; activity change, negative = inhibition: at 37.3 µM (top of the series)
Potency is the fitted concentration of half-maximal effect.

Structure (SMILES)	Potency	activity change, negative = inhibition
COc1ccccc1N1CCN(C(=O)c2cnc(N3CCCCC3)c3ccccc23)CC1	0.927 µM (active)	
COc1ccc(CNC(=O)c2cccc(N3CCCS3(=O)=O)c2)cc1OC	5.21 µM (active)	
COc1ccc(C(=O)c2sc(Nc3ccccc3)nc2N)cc1		-4.73%
COc1ccc(CCN2C(=O)c3[nH]nc(-c4ccccc4O)c3C2c2cccc(OC)c2)cc1 (stereo not drawn)	5.85 µM (active)	
CCOc1ccccc1NC(=O)N(Cc1ccc(F)cc1)C1CCN(CC)CC1		-15.8%
COc1ccc(S(=O)(=O)N(CCc2ccccc2)CC(=O)Nc2cccc(OC)c2)cc1		-19.2%
Cc1cc(C)c(NC(=O)c2sc3nc(C)cc(C)c3c2NC(=O)c2ccccc2)c(C)c1		-8.54%
O=C(c1ccc(CS(=O)c2ccccc2Cl)o1)N1CCN(c2cccc(Cl)c2)CC1 (stereo not drawn)	0.521 µM (active)	
COC(=O)c1ccccc1NC(=O)CSc1n[nH]c(CC(C)C)n1		5.05%
COc1ccc(OC)c(Nc2c3c(nc4ccccc24)CCC3)c1	3.29 µM (active)	
Cc1nc2scc(C)n2c(=O)c1S(=O)(=O)Nc1ccc(N2CCOCC2)c(Cl)c1	1.47 µM (active)	
Cc1ccc2occ(CC(=O)Nc3ccc(Cl)c(C(F)(F)F)c3)c2c1		-19.2%
CC(C)OCc1cc(CN2CCN(c3cccc(C(F)(F)F)c3)CC2)c(O)c2ncccc12	11.7 µM (active)	
Cc1cc(C)cc(Nc2cc(C(=O)NCCCN(C)C3CCCCC3)c3ccccc3n2)c1		-88.5%
CCOc1ccccc1NC(=O)Cn1c(=O)n(CCC(=O)NCc2ccc3c(c2)OCO3)c(=O)c2ccccc21		-23.6%
Cc1ccc(C(=O)CC2(O)C(=O)N(Cc3ccccc3F)c3ccccc32)cc1 (stereo not drawn)		-11.8%
CCC(C)Sc1oc(-c2ccco2)nc1S(=O)(=O)c1ccc(C)cc1 (stereo not drawn)		3.02%
CCOc1ccc(CNC(=O)c2ccccc2NC(=O)c2nsc3ccccc23)cc1		-112%
COc1ccc(N2CCN(C(=O)C(C)n3nc(C)c4sc5ccccc5c4c3=O)CC2)cc1 (stereo not drawn)		1.14%

Structure (SMILES)	Potency	activity change, negative = inhibition
Cc1ccc(-c2nnc(Nc3ccc(O)cc3)c3ccccc23)cc1S(=O)(=O)N1CCCCC1		-11.6%
Cc1ccc(C)c(CN2C(=O)C(=O)c3ccccc32)c1	1.47 µM (active)	
CC(C)N(C(=O)CSc1nc2ccc(Cl)cc2[nH]1)c1ccccc1		-16%
CCCCN(C)CCNC(=O)C1CCN(c2nc3ccc(CC)cc3s2)CC1		-90.7%
CCCN(c1ccccc1CC)S(=O)(=O)c1ccc2c(c1)CC(C)N2C(=O)C1CC1 (stereo not drawn)	0.521 µM (active)	
COC(=O)c1ccccc1NC(=O)CCS(=O)(=O)c1nc(-c2ccc3c(c2)OCO3)cc(C(F)(F)F)n1		-88.3%
Cc1cccc(NC(=O)c2c(N)sc3c2CCC(C)C3)c1 (stereo not drawn)		15.3%
O=C(Nc1ccc(F)c(F)c1)c1ccc(F)c(S(=O)(=O)N2CCC3(CC2)OCCO3)c1	10.4 µM (active)	
CCCCNC(=O)CSc1c2c(nc3ccc(Cl)cc13)CCCC2		-28.5%
O=C(COc1ccccc1-c1nc(-c2ccccc2)no1)Nc1cccc([N+](=O)[O-])c1	1.04 µM (active)	
Cc1ccc(-c2nnc(C3CCN(S(=O)(=O)c4ccc(C)c(C)c4)CC3)o2)cc1		-7.22%
Fc1ccc(Nc2nc3nonc3nc2Nc2cccc(C(F)(F)F)c2)cc1	1.85 µM (active)	
CCOc1ccccc1NC(=O)CN1C(=O)C(=O)c2ccccc21	18.5 µM (active)	
COc1ccc(NC(=O)CSc2nc3ccccc3nc2N2CCC(C)CC2)cc1		6.7%
COc1ccc(OCC(=O)Nc2ccc3nn(-c4ccc(OC)cc4)nc3c2)cc1		11.1%
CCCN(CCC)CCCNC(=O)C1CCN(c2nc3ccc(CC)cc3s2)CC1	11.7 µM (active)	
CCCCS(=O)(=O)c1oc(-c2ccc(F)cc2)nc1S(=O)(=O)c1ccc(C)cc1	4.65 µM (active)	
Cc1cccc(CS(=O)(=O)c2ncc(Cl)c(C(=O)NCc3ccccc3)n2)c1		-111%
COc1ccc(-c2cc(C(F)(F)F)nc(S(=O)(=O)CCCC(=O)Nc3ccccc3C(F)(F)F)n2)cc1OC	13.1 µM (active)	
